This note sets out measurements from PubChem BioAssay (Tox21).

Test [1] in a line: qHTS assay for small molecules that induce genotoxicity in human embryonic kidney cells expressing luciferase-tagged ATAD5 (AID 651632). Note: nearly all actives have a fitted effect of over 15% in size. The following applies: HEK293T ATAD5-luciferase induction, 16 h; series mostly up to 83.3 µM. The gist of the method: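 Quantitative HTS in HEK293T expressing luciferase-tagged ATAD5, whose levels rise upon DNA damage. Exposure ran 16 hr at 37C and 5% CO2, with luminescence read 30 min after Amplite addition at room temperature.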
On the technique in general: In qHTS, concentration-response curves come from the screen itself.

A short description of test [2]: qHTS assay for small molecule agonists of the p53 signaling pathway - cell viability (AID 651633; calls by dose curve;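 note: p53RE-bla HCT reporter cells with a stable beta-lactamase p53 reporter; nearly all actives have a fitted effect of over 30% in size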). The following applies: p53RE-bla HCT-116 viability, ATP luminescence, 16 h; series mostly up to 83.3 µM. The gist of the method: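 p53RE-bla cells were treated with compound for 16 hours at 37 C. Cytotoxicity was then measured as CellTiter-Glo luminescence after 30 min at room temperature.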

Test [3] in a line: qHTS assay for small molecules that induce genotoxicity in human embryonic kidney cells expressing luciferase-tagged ATAD5 - cell viability (AID 651634; calls by dose curve; note: nearly all actives have a fitted effect of over 25% in size; note: potency is the fitted concentration of half-maximal effect). The conditions noted are these: HEK293T ATAD5-luc cells viability, CellTiter-Fluor, 15.5 h; series mostly up to 83.3 µM. The gist of the method: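 After 15.5 hr incubation with compound at 37C, 5% CO2, HEK293T ATAD5-luciferase cells received CellTiter-Fluor reagent; fluorescence intensity was quantified following 30 min at 37C.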

A short description of test [4]: qHTS assay for small molecule disruptors of the mitochondrial membrane potential - cell viability (AID 720634; calls by dose curve;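 note: human HepG2 liver cancer cells; nearly all actives have a fitted effect of over 20% in size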). The conditions noted are these: HepG2 viability, ATP luminescence (CellTiter-Glo), 1 h; series mostly up to 83.2 µM. The gist of the method: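 ATP-based luminescent viability readout (CellTiter-Glo, 30 min, room temperature) in HepG2 cells multiplexed with the m-MPI membrane potential dye; compound exposure lasted 1 hr at 37 C.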

The nature of test [5]: qHTS assay for small molecule disruptors of the mitochondrial membrane potential (AID 720635). The conditions noted are these: HepG2 mitochondrial membrane potential, Mito-MPS dye ratio; series mostly up to 83.2 µM. The gist of the method:
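HepG2 cells exposed to compound 1 hr at 37C, then Mito-MPS dye 30 min. Ratio read of aggregate (540/590 nm) versus monomer (490/535 nm) fluorescence.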

A short description of test [6]: qHTS assay to test for compound auto fluorescence at 590 nm (red) in HepG2 cells (AID 720674). The conditions noted are these: HepG2 autofluorescence, red 540/590 nm, 1 h; series mostly up to 91.3 µM. The gist of the method:
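Fluorescence at 590 nm emission following 540 nm excitation was recorded from HepG2 wells one hour after compound transfer, with DMSO-only wells as vehicle and Rose Bengal sodium equivalency as the scale.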

Test [7] in a line: qHTS assay to test for compound auto fluorescence at 535 nm (green) in HepG2 cells (AID 720675). The conditions noted are these: green autofluorescence 485/535 nm, 1 h; series mostly up to 91.3 µM.
A short description of test [8]: qHTS assay to test for compound auto fluorescence at 460 nm (blue) in HEK293 cells (AID 720678). The conditions noted are these: blue autofluorescence 405/460 nm; series mostly up to 91.3 µM. The gist of the method:
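Measured: blue fluorescence (Ex 405/Em 460 nm) of compound-treated HEK293 cells, incubated overnight at 37C with 5% CO2 and scaled to triamterene equivalents.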

Test [9] is described as follows: qHTS assay to test for compound auto fluorescence at 590 nm (red) in HEK293 cells (AID 720679). The following applies: red autofluorescence 540/590 nm; series mostly up to 91.3 µM. The gist of the method:
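Using HEK293 cells at 2,000 per well, the screen added 23 nL of each compound after cell attachment and incubated overnight (37C, 5% CO2). The plate reader then captured red-label fluorescence, Ex/Em 540/590nm.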

Test [10] is described as follows: qHTS assay to test for compound auto fluorescence at 535 nm (green) in HEK293 cells (AID 720680). The conditions noted are these: green autofluorescence 485/535 nm; series mostly up to 91.3 µM.
A short description of test [11]: qHTS assay to test for compound auto fluorescence at 460 nm (blue) in HEK293 cell free culture (AID 720681). The following applies: cell-free medium, autofluorescence 405/460 nm (blue); series mostly up to 91.3 µM. The gist of the method:
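Compounds were added to cell-free DMEM with 10% FBS and fluorescence read directly. The blue channel used 405 nm excitation and 460 nm emission, with triamterene as the reference fluorophore.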

The nature of test [12]: qHTS assay to test for compound auto fluorescence at 535 nm (green) in HEK293 cell free culture (AID 720682). The following applies: cell-free medium, green autofluorescence 485/535 nm, hits give high values; series mostly up to 91.3 µM. The gist of the method: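 Using fluorescein as calibrant, autofluorescence was quantified at 485/535 nm in cell-free DMEM containing 10% FBS after pintool addition of compound or vehicle.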

Test [13] is described as follows: qHTS assay to test for compound auto fluorescence at 590 nm (red) in HEK293 cell free culture (AID 720683). The following applies: cell-free medium autofluorescence, Ex540/Em590 red; series mostly up to 91.3 µM. The gist of the method:
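Cell-free wells of DMEM with 10% FBS received compound, and intrinsic fluorescence was read at excitation/emission 540/590 nm. Values expressed as equivalence to Rose Bengal sodium.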

Test [14] is described as follows: qHTS assay to test for compound auto fluorescence at 590 nm (red) in HepG2 cell free culture (AID 720684). The following applies: cell-free medium autofluorescence, red 540/590 nm; series mostly up to 91.3 µM. The gist of the method: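 Rose Bengal sodium served as the reference for red signal. Test compounds were dispensed into serum-containing MEM (10% FBS) without cells, and plates were read at 540/590 nm.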

A short description of test [15]: qHTS assay to test for compound auto fluorescence at 460 nm (blue) in HepG2 cell free culture (AID 720685). The conditions noted are these: Cell-free culture medium, blue autofluorescence 405/460 nm; series mostly up to 91.3 µM. The gist of the method:
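Cell-free plates of MEM plus 10% FBS received 23 nL compound or DMSO vehicle; blue-channel (405/460 nm) intensity scored against triamterene as reference fluorophore.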

The nature of test [16]: qHTS assay to test for compound auto fluorescence at 535 nm (green) in HepG2 cell free culture (AID 720686). The conditions noted are these: Cell-free medium, green autofluorescence 485/535 nm; series mostly up to 91.3 µM.
Test [17] in a line: qHTS assay to test for compound auto fluorescence at 460 nm (blue) in HepG2 cells (AID 720687). The following applies: autofluorescence 405/460 nm, 1 h; series mostly up to 91.3 µM. The gist of the method:
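HepG2 cells in MEM with 10% FBS, attached overnight at 37 C, were exposed to compound or DMSO for 1 hr at 37 C, 5% CO2. Blue fluorescence was read at 405/460 nm, with triamterene as reference fluorophore.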

Test [18] has as its target Glucocorticoid receptor (Homo sapiens) (UniProt P04150). Description: qHTS assay to identify small molecule agonists of the glucocorticoid receptor (GR) signaling pathway (AID 720691; active = well fitted activation curve with a large enough effect in the signal ratio in the repeat runs, not every such curve was filed as active; the % refers to the signal ratio). The conditions noted are these: GR-bla HeLa, beta-lactamase reporter ratio, 18 h; series mostly up to 62.4 µM. The gist of the method:
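Cells: GR-bla HeLa, endogenous GR with stably integrated GRE-beta-lactamase reporter. Treatment 18 h, 37 C, compounds delivered in DMSO. Detection via LiveBLAzer B/G FRET substrate, 2 h RT, fluorescence intensity.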

Results filed as inconclusive are left out. The source made the active and inactive calls. Unless noted, calls come from the whole dose curve; as a rule, active = well fitted curve in the direction sought with a large enough effect in the repeat runs; inconclusive = weak or mixed curves; inactive = no such curve, though single readings can be large; an effect the other way counts as inactive or inconclusive.

Chain of Glucocorticoid receptor (Homo sapiens) (P04150 whole entry, looked up): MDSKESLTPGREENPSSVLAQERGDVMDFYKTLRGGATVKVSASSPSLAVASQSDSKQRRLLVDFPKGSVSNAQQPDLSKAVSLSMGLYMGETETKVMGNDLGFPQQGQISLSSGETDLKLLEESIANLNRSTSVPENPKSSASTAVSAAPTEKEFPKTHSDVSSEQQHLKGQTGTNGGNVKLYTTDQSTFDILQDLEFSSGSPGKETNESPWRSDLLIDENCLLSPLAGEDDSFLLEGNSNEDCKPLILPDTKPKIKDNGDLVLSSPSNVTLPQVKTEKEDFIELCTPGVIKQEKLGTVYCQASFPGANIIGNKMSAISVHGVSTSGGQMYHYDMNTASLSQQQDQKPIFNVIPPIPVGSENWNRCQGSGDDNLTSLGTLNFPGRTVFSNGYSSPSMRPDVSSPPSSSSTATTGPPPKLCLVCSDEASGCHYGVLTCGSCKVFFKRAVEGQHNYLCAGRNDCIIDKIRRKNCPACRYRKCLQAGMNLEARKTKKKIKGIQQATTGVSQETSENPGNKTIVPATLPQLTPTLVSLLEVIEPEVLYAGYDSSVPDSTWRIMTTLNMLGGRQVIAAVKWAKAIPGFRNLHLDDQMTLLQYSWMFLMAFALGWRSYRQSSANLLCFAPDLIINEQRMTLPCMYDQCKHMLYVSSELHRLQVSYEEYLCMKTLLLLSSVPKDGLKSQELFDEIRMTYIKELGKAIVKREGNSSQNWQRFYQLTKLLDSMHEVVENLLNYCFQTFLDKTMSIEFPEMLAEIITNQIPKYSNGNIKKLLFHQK

Consider `CCCCCCCC/C=C\CCCCCCCCO`, for which the Potency entry in test [1], in test [2], in test [3], in [4], in test [5] and in test [8] was “inactive” throughout. Moreover, the Potency result in [11], in test [15], in test [17] and in [18] was “inactive” in each case. Besides, the call in [6], in [7], in test [9], in [10], in [12] and in test [13] was inactive. Also, the result in test [14] and in [16] was inactive.
Take `CC1CC(OC(=O)C(O)c2ccccc2)CC(C)(C)N1C` (centres undefined): the Potency result in [1], in test [2], in test [3], in test [4], in test [8] and in [11] was “inactive” in each case. Also, the Potency result in test [15], in test [17] and in test [18] was “inactive” each time. Moreover, the molecule was classed as inactive in test [6], in [7], in test [9], in test [10], in test [12] and in test [13]. For the same molecule, the molecule was classed as inactive in test [14] and in [16].
For `CC(=O)c1ccc([N+](=O)[O-])cc1`, the Potency result in [1], in test [2], in [3], in [4], in [8] and in [11] was “inactive” throughout. Besides, the Potency entry in test [15], in [17] and in test [18] was “inactive” in each case. The outcome in [6], in test [7], in [9], in [10], in [12] and in test [13] was inactive. Besides, the result in test [14] and in test [16] was inactive.
In the case of `CC1=C(Br)C(=O)C(Br)=C/C1=C(/c1ccccc1S(=O)(=O)O)c1cc(Br)c(O)c(Br)c1C`, the Potency result in test [1], in test [2], in test [4], in test [8], in [11] and in test [15] was “inactive” throughout. In addition, the Potency entry in [17] and in test [18] was “inactive” in each case. For the same molecule, the Potency in [3] was 37 µM (active). The molecule was classed as inactive in test [6], in test [7], in test [9], in test [10], in test [12] and in test [13]. Moreover, the outcome in test [14] and in [16] was inactive.
